The target in assay [1] is T1, Inhibitor of nuclear factor kappa-B kinase subunit epsilon (Homo sapiens) (UniProt Q14164).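 Also: reported values are averaged percent inhibition figures against human IKKε.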
T1 sequence (whole entry): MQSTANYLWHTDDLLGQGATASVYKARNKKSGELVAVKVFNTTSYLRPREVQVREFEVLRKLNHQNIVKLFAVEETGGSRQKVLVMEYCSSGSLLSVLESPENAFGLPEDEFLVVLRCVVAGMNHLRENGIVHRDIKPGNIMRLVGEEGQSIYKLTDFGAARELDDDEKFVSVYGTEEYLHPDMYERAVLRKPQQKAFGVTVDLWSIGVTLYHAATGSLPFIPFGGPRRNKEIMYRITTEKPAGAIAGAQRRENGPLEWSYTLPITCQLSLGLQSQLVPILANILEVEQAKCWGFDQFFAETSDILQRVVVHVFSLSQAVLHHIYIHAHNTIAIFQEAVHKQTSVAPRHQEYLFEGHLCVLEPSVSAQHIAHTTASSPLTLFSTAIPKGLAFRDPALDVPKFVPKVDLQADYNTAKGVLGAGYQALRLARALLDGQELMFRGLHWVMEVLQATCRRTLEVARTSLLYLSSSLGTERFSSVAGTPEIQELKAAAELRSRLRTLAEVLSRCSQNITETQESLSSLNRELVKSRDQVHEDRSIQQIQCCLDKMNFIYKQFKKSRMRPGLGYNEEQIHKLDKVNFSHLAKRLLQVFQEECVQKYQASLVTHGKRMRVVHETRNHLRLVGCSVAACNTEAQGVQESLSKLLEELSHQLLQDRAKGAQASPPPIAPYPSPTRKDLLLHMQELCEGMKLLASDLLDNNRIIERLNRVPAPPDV
The conditions noted are these: at 1 µM.

Assay [2] addresses T2, Serine/threonine-protein kinase Nek1 (Homo sapiens) (UniProt Q96PY6).
T2 sequence (whole entry): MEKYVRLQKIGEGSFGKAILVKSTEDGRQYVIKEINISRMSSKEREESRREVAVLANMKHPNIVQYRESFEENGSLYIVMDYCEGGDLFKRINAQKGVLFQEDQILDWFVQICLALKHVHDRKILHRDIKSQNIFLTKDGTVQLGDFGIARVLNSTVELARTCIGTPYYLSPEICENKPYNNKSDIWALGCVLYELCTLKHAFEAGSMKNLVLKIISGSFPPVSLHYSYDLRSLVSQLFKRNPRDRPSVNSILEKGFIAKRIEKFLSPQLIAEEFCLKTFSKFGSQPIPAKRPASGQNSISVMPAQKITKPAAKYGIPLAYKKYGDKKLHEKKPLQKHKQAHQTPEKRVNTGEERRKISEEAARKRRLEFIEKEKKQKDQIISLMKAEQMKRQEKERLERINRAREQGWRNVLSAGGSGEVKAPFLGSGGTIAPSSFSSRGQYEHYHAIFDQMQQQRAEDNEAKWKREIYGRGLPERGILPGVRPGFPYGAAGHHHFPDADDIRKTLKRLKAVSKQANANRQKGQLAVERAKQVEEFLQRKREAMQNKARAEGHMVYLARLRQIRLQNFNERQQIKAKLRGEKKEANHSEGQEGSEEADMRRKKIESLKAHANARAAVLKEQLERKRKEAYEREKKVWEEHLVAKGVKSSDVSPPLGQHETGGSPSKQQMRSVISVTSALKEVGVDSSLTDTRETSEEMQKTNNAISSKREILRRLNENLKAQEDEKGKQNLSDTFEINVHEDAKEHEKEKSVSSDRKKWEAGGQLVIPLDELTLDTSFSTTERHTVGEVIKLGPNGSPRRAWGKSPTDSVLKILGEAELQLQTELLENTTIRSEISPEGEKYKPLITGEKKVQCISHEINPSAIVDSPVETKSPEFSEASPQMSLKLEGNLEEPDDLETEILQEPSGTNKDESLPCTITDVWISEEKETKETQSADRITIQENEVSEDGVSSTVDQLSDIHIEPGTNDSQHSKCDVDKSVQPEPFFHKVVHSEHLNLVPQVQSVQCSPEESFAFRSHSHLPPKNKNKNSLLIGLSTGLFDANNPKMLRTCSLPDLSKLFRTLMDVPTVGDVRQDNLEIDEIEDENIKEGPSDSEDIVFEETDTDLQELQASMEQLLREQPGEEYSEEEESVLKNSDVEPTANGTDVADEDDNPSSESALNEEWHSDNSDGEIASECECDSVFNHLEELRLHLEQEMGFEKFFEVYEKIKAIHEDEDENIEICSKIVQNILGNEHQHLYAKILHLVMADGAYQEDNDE
The conditions noted are these: at 0.1 µM.

In assay [3] the target is T2, Serine/threonine-protein kinase Nek1 (Homo sapiens). The note with it: at 1 µM.
Assay [4] deals with T3, Serine/threonine-protein kinase Nek2 (Homo sapiens) (UniProt P51955).
T3 sequence (whole entry): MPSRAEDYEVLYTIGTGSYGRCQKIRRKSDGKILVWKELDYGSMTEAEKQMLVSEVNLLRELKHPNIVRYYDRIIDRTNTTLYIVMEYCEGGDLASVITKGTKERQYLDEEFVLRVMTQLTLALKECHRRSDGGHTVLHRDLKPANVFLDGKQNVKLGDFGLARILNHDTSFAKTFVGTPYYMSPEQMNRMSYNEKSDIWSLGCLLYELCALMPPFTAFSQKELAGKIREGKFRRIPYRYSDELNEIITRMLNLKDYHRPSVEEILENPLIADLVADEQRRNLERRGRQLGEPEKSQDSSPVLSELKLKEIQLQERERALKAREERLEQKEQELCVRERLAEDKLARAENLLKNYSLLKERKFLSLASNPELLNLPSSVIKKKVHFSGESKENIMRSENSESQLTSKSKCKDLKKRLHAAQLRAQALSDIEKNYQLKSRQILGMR
The conditions noted are these: at 0.1 µM.

In assay [5] the target is T3, Serine/threonine-protein kinase Nek2 (Homo sapiens). The conditions noted are these: at 1 µM.
The target of assay [6] is Serine/threonine-protein kinase Nek6 (Homo sapiens) (UniProt Q9HC98). The conditions noted are these: at 0.1 µM.
Assay [7] shares this target. The note with it: at 1 µM.
The target of assay [8] is Serine/threonine-protein kinase Nek7 (Homo sapiens) (UniProt Q8TDX7). The conditions noted are these: at 0.1 µM.
For assay [9] the target is unchanged. The conditions noted are these: at 1 µM.
The target of assay [10] is T4, Serine/threonine-protein kinase Nek9 (Homo sapiens) (UniProt Q8TD19).
T4 sequence (whole entry): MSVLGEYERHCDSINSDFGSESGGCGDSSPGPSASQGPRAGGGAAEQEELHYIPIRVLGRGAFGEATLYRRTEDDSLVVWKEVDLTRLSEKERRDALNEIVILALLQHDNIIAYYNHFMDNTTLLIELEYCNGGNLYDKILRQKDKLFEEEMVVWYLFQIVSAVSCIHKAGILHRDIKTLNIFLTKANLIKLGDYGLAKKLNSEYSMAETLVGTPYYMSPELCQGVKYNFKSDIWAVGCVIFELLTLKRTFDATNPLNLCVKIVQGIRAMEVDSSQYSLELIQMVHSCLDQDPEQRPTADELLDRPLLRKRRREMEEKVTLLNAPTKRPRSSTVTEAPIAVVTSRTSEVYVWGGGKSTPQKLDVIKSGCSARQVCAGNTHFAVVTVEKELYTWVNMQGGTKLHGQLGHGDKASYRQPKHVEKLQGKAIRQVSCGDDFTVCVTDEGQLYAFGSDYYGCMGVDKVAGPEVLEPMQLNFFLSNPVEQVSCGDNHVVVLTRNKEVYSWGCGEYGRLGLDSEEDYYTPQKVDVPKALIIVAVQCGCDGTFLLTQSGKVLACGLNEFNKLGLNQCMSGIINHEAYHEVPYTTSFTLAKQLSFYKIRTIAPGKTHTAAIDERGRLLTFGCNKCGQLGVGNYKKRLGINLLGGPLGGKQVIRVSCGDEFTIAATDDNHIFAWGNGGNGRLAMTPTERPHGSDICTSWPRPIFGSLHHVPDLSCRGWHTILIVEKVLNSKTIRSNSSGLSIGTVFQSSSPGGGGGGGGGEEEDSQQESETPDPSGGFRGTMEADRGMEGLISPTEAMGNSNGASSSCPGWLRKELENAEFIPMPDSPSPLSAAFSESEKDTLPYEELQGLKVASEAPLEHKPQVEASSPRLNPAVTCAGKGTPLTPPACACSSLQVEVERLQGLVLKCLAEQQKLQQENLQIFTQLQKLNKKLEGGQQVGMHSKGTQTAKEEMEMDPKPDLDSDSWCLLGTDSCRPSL
The note with it: at 0.1 µM.

The target of assay [11] is T4, Serine/threonine-protein kinase Nek9 (Homo sapiens). The conditions noted are these: at 1 µM.
For assay [12], the target named is Serine/threonine-protein kinase PLK1 (Homo sapiens) (UniProt P53350). The note with it: at 0.1 µM.
Assay [13] has the same target. The conditions noted are these: at 1 µM.
Assay [14] addresses T5, Dual specificity protein kinase TTK (Homo sapiens) (UniProt P33981).
T5 sequence (whole entry): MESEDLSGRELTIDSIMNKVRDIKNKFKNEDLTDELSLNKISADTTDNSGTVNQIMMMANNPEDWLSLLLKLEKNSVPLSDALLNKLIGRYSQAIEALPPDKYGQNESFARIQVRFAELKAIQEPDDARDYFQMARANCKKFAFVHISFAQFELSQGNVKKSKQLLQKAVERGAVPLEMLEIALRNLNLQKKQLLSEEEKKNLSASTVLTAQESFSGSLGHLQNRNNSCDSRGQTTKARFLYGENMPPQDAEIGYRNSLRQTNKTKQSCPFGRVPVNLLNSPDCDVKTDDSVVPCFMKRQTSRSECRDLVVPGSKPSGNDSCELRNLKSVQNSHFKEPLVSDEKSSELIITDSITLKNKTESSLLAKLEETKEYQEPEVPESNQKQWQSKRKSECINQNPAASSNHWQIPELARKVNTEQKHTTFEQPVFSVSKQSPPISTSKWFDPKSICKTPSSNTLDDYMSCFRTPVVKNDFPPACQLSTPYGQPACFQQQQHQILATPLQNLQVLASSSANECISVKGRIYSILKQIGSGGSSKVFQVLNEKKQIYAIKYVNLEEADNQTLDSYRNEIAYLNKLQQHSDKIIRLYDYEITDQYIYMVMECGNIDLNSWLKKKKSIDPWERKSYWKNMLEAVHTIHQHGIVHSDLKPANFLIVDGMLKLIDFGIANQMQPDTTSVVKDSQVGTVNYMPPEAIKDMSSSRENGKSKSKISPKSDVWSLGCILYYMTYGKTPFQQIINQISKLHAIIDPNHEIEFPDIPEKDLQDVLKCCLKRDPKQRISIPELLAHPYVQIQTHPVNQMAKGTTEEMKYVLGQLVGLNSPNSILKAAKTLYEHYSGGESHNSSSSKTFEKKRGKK
The note with it: at 0.1 µM.

Assay [15] has as its system T6, Receptor-type tyrosine-protein kinase FLT3 (Homo sapiens), P36888 [D835Y].
T6 sequence (whole entry): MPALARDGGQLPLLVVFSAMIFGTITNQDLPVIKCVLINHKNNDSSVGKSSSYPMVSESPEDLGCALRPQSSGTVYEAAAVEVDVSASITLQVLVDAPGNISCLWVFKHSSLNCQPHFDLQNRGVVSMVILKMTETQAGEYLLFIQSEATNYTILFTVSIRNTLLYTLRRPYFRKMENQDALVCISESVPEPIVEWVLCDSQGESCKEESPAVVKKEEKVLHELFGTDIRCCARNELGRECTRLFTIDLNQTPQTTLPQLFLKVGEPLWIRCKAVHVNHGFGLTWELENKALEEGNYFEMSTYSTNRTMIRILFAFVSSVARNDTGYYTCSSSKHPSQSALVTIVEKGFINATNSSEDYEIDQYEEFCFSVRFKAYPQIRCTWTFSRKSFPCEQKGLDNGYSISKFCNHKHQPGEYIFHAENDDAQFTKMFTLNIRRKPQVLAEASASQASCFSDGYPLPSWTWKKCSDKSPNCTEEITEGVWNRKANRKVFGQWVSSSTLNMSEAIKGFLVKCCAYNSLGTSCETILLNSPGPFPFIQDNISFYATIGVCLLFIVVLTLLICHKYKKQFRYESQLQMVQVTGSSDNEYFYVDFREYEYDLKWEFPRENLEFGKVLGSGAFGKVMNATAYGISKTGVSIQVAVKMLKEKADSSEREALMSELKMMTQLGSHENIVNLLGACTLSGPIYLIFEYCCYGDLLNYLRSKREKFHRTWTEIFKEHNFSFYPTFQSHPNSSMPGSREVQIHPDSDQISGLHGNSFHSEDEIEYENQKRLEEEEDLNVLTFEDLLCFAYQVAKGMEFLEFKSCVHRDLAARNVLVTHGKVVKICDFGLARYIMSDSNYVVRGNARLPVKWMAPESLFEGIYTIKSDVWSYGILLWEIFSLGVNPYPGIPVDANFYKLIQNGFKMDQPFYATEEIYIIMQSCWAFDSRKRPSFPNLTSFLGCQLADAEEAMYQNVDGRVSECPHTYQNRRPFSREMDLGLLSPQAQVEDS
The note with it: at 1 µM.

In assay [16] the target is Vascular endothelial growth factor receptor 3 (Homo sapiens) (UniProt P35916). The note with it: at 0.1 µM.
Assay [17] has the same target. The note with it: at 1 µM.
Assay [18] has as its target Macrophage colony-stimulating factor 1 receptor (Homo sapiens) (UniProt P07333). The conditions noted are these: at 0.1 µM.
The target is the same in assay [19]. The note with it: at 1 µM.
In assay [20] the target is Tyrosine-protein kinase Fyn (Homo sapiens) (UniProt P06241). The note with it: at 0.1 µM.

Each structure is given as a SMILES string.

Usually inhibition stands for the change of the read-out against control, counted positive when it falls.

Chain of Serine/threonine-protein kinase Nek6 (Homo sapiens) (Q9HC98 whole entry): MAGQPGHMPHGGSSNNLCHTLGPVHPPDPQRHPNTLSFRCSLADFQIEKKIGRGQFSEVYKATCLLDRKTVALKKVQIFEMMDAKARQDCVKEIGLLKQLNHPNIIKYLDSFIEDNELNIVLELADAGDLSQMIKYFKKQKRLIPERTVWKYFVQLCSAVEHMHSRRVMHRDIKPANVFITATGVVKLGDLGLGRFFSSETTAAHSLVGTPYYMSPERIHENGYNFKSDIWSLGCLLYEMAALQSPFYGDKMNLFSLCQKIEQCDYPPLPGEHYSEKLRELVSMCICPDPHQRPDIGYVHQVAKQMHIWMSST
Chain of Serine/threonine-protein kinase PLK1 (Homo sapiens) (P53350 whole entry): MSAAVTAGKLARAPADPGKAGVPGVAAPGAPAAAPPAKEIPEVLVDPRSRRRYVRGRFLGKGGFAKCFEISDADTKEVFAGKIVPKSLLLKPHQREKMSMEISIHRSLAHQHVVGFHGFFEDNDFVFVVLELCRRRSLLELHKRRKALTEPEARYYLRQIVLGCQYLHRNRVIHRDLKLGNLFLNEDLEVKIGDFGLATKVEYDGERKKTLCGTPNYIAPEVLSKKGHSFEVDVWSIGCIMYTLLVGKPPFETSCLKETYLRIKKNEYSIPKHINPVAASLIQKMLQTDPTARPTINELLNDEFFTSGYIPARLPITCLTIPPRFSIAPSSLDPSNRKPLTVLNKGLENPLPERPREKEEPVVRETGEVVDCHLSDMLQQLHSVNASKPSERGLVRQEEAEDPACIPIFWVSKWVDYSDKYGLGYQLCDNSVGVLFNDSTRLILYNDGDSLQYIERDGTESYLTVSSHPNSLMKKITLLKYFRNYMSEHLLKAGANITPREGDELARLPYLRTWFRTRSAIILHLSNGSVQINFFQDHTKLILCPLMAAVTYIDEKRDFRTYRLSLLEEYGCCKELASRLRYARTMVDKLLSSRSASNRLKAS
Chain of Vascular endothelial growth factor receptor 3 (Homo sapiens) (P35916 whole entry): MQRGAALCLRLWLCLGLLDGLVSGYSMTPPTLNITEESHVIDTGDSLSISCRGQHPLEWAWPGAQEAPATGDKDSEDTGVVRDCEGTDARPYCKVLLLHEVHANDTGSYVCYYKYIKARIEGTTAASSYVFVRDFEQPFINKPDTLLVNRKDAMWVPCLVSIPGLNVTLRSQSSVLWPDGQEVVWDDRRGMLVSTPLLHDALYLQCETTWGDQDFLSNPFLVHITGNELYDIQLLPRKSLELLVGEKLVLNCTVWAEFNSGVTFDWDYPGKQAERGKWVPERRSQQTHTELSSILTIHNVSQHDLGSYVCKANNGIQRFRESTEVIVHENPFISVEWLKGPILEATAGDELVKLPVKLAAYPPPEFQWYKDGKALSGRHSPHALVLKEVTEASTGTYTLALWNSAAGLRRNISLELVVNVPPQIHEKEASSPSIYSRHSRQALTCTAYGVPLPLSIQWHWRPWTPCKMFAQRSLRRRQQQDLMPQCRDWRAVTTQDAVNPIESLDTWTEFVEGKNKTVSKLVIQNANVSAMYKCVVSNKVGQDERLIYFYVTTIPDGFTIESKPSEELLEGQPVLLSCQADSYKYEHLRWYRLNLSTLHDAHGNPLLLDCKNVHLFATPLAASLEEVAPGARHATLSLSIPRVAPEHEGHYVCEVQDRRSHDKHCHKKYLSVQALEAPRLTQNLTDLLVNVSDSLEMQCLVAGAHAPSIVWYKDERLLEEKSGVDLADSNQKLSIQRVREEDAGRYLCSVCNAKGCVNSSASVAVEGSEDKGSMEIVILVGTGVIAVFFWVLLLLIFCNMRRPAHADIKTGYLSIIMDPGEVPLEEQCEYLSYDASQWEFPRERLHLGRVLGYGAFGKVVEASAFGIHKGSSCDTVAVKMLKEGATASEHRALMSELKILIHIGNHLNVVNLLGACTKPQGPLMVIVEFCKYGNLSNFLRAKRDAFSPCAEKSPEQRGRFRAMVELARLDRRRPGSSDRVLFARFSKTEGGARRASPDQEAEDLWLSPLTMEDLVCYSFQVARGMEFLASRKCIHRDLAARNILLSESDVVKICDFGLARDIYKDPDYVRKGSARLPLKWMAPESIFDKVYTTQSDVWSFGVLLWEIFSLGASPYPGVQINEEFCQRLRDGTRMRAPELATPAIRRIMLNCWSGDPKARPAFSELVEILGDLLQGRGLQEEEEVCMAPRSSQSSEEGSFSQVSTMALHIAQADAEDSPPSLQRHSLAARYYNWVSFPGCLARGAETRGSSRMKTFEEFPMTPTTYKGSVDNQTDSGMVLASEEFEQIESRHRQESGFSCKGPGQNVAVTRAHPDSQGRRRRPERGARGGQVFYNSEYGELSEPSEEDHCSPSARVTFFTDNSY
Chain of Serine/threonine-protein kinase Nek7 (Homo sapiens) (Q8TDX7 whole entry, looked up): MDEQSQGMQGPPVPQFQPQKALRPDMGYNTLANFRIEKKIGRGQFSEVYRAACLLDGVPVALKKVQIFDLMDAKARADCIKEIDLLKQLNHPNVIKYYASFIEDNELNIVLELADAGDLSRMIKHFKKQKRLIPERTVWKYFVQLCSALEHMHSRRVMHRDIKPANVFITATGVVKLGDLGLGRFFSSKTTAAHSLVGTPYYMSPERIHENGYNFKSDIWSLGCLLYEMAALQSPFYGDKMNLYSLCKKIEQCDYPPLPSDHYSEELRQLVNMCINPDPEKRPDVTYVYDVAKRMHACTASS
Chain of Macrophage colony-stimulating factor 1 receptor (Homo sapiens) (P07333 whole entry): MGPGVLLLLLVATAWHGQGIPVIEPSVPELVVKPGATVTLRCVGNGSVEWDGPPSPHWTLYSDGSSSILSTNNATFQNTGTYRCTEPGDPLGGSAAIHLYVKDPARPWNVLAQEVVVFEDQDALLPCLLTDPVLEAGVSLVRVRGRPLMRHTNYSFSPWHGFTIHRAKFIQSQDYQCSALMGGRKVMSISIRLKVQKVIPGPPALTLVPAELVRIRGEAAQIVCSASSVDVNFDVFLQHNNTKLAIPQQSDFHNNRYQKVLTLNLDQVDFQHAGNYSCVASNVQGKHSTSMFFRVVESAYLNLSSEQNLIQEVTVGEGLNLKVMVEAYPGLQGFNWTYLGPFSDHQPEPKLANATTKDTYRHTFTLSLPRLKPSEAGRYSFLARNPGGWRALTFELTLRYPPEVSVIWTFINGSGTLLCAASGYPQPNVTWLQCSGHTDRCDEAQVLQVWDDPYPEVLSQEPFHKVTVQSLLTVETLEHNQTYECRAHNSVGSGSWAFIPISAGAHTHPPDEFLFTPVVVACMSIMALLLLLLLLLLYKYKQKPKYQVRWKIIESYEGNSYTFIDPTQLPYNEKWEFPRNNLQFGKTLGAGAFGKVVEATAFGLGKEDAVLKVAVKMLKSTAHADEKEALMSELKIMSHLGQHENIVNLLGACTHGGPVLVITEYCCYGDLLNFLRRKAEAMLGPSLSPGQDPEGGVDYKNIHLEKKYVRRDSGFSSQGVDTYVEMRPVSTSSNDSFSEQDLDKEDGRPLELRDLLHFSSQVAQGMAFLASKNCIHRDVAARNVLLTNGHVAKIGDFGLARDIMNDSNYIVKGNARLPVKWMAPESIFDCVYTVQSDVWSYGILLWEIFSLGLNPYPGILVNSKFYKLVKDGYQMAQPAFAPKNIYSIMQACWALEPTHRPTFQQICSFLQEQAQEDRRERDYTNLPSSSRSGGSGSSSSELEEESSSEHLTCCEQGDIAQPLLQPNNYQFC
Chain of Tyrosine-protein kinase Fyn (Homo sapiens) (P06241 2-537 limits assumed): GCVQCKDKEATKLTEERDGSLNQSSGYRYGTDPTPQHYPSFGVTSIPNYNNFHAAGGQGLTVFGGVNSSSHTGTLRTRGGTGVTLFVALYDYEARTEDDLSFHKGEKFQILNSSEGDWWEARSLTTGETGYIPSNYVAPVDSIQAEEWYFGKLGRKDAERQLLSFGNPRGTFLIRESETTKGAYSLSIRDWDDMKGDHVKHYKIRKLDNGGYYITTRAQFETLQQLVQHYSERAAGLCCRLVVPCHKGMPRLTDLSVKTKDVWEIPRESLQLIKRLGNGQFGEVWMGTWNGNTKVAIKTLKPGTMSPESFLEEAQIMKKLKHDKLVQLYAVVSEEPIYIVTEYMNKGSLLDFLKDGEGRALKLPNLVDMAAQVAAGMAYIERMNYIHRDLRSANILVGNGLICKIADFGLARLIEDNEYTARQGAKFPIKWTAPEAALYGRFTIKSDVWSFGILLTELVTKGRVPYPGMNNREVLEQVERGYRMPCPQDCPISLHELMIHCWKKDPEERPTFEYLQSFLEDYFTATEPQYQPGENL

With `CS(=O)(=O)CCNCc1ccoc1-c1ccc2ncnc(Nc3ccc(OCc4ccccc4)cc3)c2c1`, the inhibition in [1] is 0.42%; in [2] it was 0.71%; in assay [3], 2.1%; in [4], 1.71%; in assay [5] it was 0.9%; in assay [6] it was 1.71%. Besides, the inhibition in [7] was 0.7%; in [8] it was 0.9%; in assay [9], 1.09%; in assay [10], -0.36%; in assay [11] it was 1.8%; in [12], 2.42%. The inhibition is 3.33% in assay [13]; 3.38% in assay [14]; 2.16% in assay [15]; 2.25% in [16]; 2.83% in assay [17]; -0.38% in [18]. Besides, the inhibition in assay [19] was 6.09%; in assay [20], 1.81%.

Regarding `c1ccc(-c2n[nH]cc2-c2ccnc(-c3ccc(OCCn4ccnc4)cc3)c2)nc1`, the inhibition was 2.18% in [1]; 0.35% in [2]; 2.46% in assay [3]; 0.51% in assay [4]; 1.73% in assay [5]; 0.49% in assay [6]. For the same compound, the inhibition in assay [7] is 4.21%; in assay [8] it was 2.27%; in assay [9] it was 2.32%; in assay [10], 2.13%; in assay [11], 2.33%; in assay [12], 1.2%. For the same compound, the inhibition came out at 2.17% in [13]; 3.26% in [14]; 5.27% in [15]; 5.33% in assay [16]; 16.4% in assay [17]; 2.61% in [18]. The inhibition came to 11.8% in [19] and 2.86% in [20].

(Values after ChEMBL document CHEMBL1961873, “Compounds: GSK PKIS; Assays: Nanosyn kinase panel” (2012).)
